Several values for one entry are separate records, joined by “and”; a condition that tells them apart may be missing. Identical values can stand only once.
Experiment: A High Throughput Confirmatory Assay used to Identify Novel Compounds that Inhibit Mycobacterium Tuberculosis in the absence of Glycerol using Purified and Synthesized Compounds (7).
Type: functional
With `CC1CCCN(C(=O)c2ccc(CNc3c(N4CCCCC4)c(=O)c3=O)cc2)C1` (stereo not drawn) the IC90 was > 100 µM (active). With `CC1CCCN(C(=O)C2CCC(CNc3c(N4CCCCC4)c(=O)c3=O)CC2)C1` (stereo not drawn) the IC90 was > 100 µM (active). With `O=C(C1CCC(CNc2c(N3CCCCC3)c(=O)c2=O)CC1)N1CCCCC1` (stereo not drawn) the IC90 was > 100 µM (active). For `O=C(NCCc1ccc(Cl)cc1)C1CCC(CNc2c(N3CCCCC3)c(=O)c2=O)CC1` (stereo not drawn), the IC90 was > 100 µM (active). For `O=C(NCCc1ccc(Cl)cc1)c1ccc(CNc2c(N3CCOCC3)c(=O)c2=O)cc1`, the IC90 was > 100 µM (active). With `CC(=O)c1ccc(NC(=O)c2ccc(CNc3c(N4CCOCC4)c(=O)c3=O)cc2)cc1` the IC90 was > 100 µM (active). In the case of `O=C(c1ccc(CNc2c(N3CCCC3)c(=O)c2=O)cc1)N1CCc2ccccc2C1`, the IC90 is reported as > 100 µM (active). With `COc1ccc(N2CCN(C(=O)c3ccc(CNc4c(N5CCOCC5)c(=O)c4=O)cc3)CC2)cc1` the IC90 was > 100 µM (active). With `O=C(c1ccc(CNc2c(N3CCCC3)c(=O)c2=O)cc1)N1CC=C(c2ccccc2)CC1` the IC90 was > 68.8 µM (active) and > 79.4 µM (active). In the case of `CC1CCN(C(=O)c2ccc(CNc3c(N4CCCC4)c(=O)c3=O)cc2)CC1`, the IC90 is reported as > 100 µM (active). With `CC1CC(C)CN(C(=O)c2ccc(CNc3c(N4CCCC4)c(=O)c3=O)cc2)C1` (stereo not drawn) the IC90 was > 100 µM (active). In the case of `CC(C)OC(=O)CSc1ncnc2c1cnn2-c1ccccc1`, the IC90 is reported as > 100 µM (active). In the case of `CC1CC(C)CN(C(=O)C2CCC(CNc3c(N4CCCCC4)c(=O)c3=O)CC2)C1` (stereo not drawn), the IC90 is reported as > 75 µM (active) and > 100 µM (active).

Reference: ChEMBL document CHEMBL1201862, “PubChem BioAssay data set” (2004)
